# Assay results reported in PubChem BioAssay AID449762 (Southern Research Specialized Biocontainment Screening …, 2010).
# About 1,900 (0.58%) of roughly 330,000 compounds were called active. About 4% were inconclusive and are not listed. No stated cut-off is given here; in the data, inconclusive means inhibition above about 70% without an active follow-up result; inactive means below that. A selection follows. Measured potencies and affinities stand elsewhere.
# Test: M. tuberculosis growth inhibition, HTS (AID 449762);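 further: bacterial growth assessed after seven days of incubation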
# Conditions: M. tuberculosis H37Rv growth inhibition, 7H9 media; at 25 µM; stronger effect = higher value
row,Structure (SMILES),inhibition
1,CCOC(=O)c1[nH]c2c(c1-c1ccccc1)C(=O)CC(c1ccccc1)C2 (stereo not drawn),3.2% (inactive)
2,Nc1nc2ccccc2n1CCN1CCCC1,-1.87% (inactive)
3,CC(C)(C)c1ccc(C(=O)O)c(C(=O)c2ccccc2)c1,-4.75% (inactive)
4,Brc1cnc2nc(SC/C=C/c3ccccc3)[nH]c2c1,-5.71% (inactive)
5,COc1ccccc1C(=O)NCC1CCN(c2ccc(S(=O)(=O)N3CCOCC3)cc2)CC1,2.24% (inactive)
6,COc1cccc(C(=O)NCC2CCN(c3ccc(S(=O)(=O)N4CCOCC4)cc3)CC2)c1,-13.8% (inactive)
7,CC(=O)NS(=O)(=O)c1ccc(NS(=O)(=O)c2ccccc2[N+](=O)[O-])cc1,3.53% (inactive)
8,CCN(CC)CCCC(C)NC(=O)c1ccc(C(F)(F)F)cc1 (stereo not drawn),-7.51% (inactive)
9,CCCCNC(=O)CN(c1cc(C(F)(F)F)ccc1Cl)S(C)(=O)=O,-6.63% (inactive)
10,O=C(CCN1CCCC1)Nc1ccccc1,22.9% (inactive)
11,Cc1ccc(C)c(N2CCN(C(=S)Nc3ccc4nc(N5CCOCC5)cc(C)c4c3)CC2)c1,-4.9% (inactive)
12,Cc1cc(N2CCN(C)CC2)nc2ccc(NC(=S)N3CCCCCC3)cc12,3.75% (inactive)
13,CCN(CCCNC(=O)CNC(=O)c1nn(-c2ccc(OC)cc2)c(=O)c2ccccc12)c1cccc(C)c1,8.46% (inactive)
14,Cc1cc2c(cc1C)CSC(c1ccc3ccccc3c1O)SC2,-4.57% (inactive)
15,Cc1cc2c(cc1C)CSC(c1ccccc1O)SC2,13.6% (inactive)
16,CCOc1ccc2oc(=O)cc(CN3CCN(C(=O)c4ccco4)CC3)c2c1,4.6% (inactive)
17,Cn1c(N)c(C(=O)COC(=O)c2ccc(Br)o2)c(=O)n(C)c1=O,1.58% (inactive)
18,CN1/C(=C\C(=O)C[n+]2cccc(C(N)=O)c2)C(C)(C)c2ccccc21,0.09% (inactive)
19,CN1/C(=C\C(=O)COC(=O)c2ccco2)C(C)(C)c2ccccc21,0.58% (inactive)
20,Cn1c(N)c(C(=O)COC(=O)c2ccco2)c(=O)n(C)c1=O,1.11% (inactive)

row,Structure (SMILES),inhibition
1,Cc1ccc[n+](CC(=O)/C=C2\N(C)c3ccccc3C2(C)C)c1,-2.49% (inactive)
2,CN1/C(=C\C(=O)COC(=O)c2ccc(O)cc2)C(C)(C)c2ccccc21,-3.13% (inactive)
3,COc1ccc(Cl)cc1NC(=O)CSc1nnc(-c2ccco2)o1,-2.66% (inactive)
4,O=C(OCC(=O)N1CCCCC1)c1c[nH]c(=O)[nH]c1=O,-1.77% (inactive)
5,COc1ccccc1C(=O)NC(CCSC)C(=O)NNC(=O)c1ccccc1O (stereo not drawn),-6.8% (inactive)
6,CC(C)(C)C(=O)O/N=C(\N)c1ccc(Oc2cc(Cl)cc(Cl)c2)c([N+](=O)[O-])c1,0.8% (inactive)
7,CCCCN1CC(O)=C(c2nc3ccccc3[nH]2)C1=N,-10.6% (inactive)
8,COc1ccc(NC(=O)N(C)C[C@H]2Oc3ccc(NC(=O)Cc4ccccc4)cc3C(=O)N([C@H](C)CO)C[C@@H]2C)cc1,-4.97% (inactive)
9,COc1ccc(C(=O)NCC(c2ccc3c(c2)OCO3)N2CCN(c3ccc(OC)cc3)CC2)cc1 (stereo not drawn),7.52% (inactive)
10,O=C(COc1ncnc2cc([N+](=O)[O-])ccc12)NC1CCCCC1,-3.77% (inactive)
11,CCOC(=O)c1ccc(NC(=O)CSc2nc(C)nc3c2c(=O)n(C)c(=O)n3C)cc1,-9.19% (inactive)
12,CCCC/C(=N/O)c1c(C)[nH]c2ccccc12,-0.42% (inactive)
13,CCc1sc2nc(SCC(=O)Nc3cc(C)on3)n(-c3cccc(OC)c3)c(=O)c2c1C,-0.05% (inactive)
14,Cc1c(NC(=O)c2noc3c2CCc2ccccc2-3)c(=O)n(-c2ccccc2)n1C,43% (inactive)
15,COc1ccc2c(c1)CCc1c(C(=O)Nc3c(C)nn(Cc4ccccc4)c3C)noc1-2,0.29% (inactive)
16,CC(C)(C)c1nnc(NC(=O)CCS(=O)(=O)Cc2ccccc2)s1,-8.95% (inactive)
17,O=C(Cc1ccc(Br)cc1)NC1CCSC1=O (stereo not drawn),-3.33% (inactive)
18,O=C(c1cccs1)N1CCN(c2cccc(Cl)c2)CC1,0.26% (inactive)
19,O=C(Cn1ccsc1=NC(=O)C(F)(F)F)c1ccccc1,-3.48% (inactive)
20,CC(=O)NC12CC3CC(C1)CC(C(=O)Nc1nc4ccc(S(C)(=O)=O)cc4s1)(C3)C2,-8.67% (inactive)

row,Structure (SMILES),inhibition
1,CC(=O)NC12CC3CC(C1)CC(C(=O)Nc1nccs1)(C3)C2,-0.32% (inactive)
2,Cn1c(O)c(C2=c3ccccc3=NC2=O)[nH]c1=S,37% (inactive)
3,Cc1ccc2c(c1)c(C1=NC(=S)NC1=O)c(O)n2C,-2.95% (inactive)
4,C/C(=N\NC(=O)c1ccc(Cn2cc([N+](=O)[O-])cn2)o1)c1cccc(NC(=O)c2cccnc2)c1,-0.38% (inactive)
5,Clc1cccc(C2Nc3cccc4cccc(c34)N2)c1,11.6% (inactive)
6,O=C(c1ccccc1)c1ccc(OCCCCN2CCCCC2)cc1,3.79% (inactive)
7,O=C(c1ccccc1)c1ccc(OCCCN2CCCC2)cc1,-9.38% (inactive)
8,Cc1nc(Nc2c(Cl)cccc2Cl)sc1C(=O)Nc1ccccc1,12% (inactive)
9,Cc1nc(Nc2ccccc2)sc1C(=O)Nc1ccccc1,7.98% (inactive)
10,CC(NC(=O)/C(C#N)=C/c1cccs1)c1ccccc1 (stereo not drawn),-1.56% (inactive)
11,Clc1ccc2c(c1)C(c1ccccc1Cl)=NCc1nnc(Br)n1-2,6.91% (inactive)
12,CCOCCN1CCN(c2nnc3n2-c2ccc(Cl)cc2C(c2ccccc2Cl)=NC3)CC1,4.83% (inactive)
13,Cn1c(=O)c2c(nc(SCCN3CCOCC3)n2C)n(C)c1=O,1% (inactive)
14,O=C(CCc1ccc(Oc2cc([N+](=O)[O-])cc([N+](=O)[O-])c2)cc1)NC1CCCC1,30.8% (inactive)
15,O=C(c1ccc(Oc2ccc([N+](=O)[O-])cc2)cc1)N1CCCCCC1,20.3% (inactive)
16,Cc1cc(C)nc(OC(C(=O)O)C(OCC(C)C)(c2ccccc2)c2ccccc2)n1 (stereo not drawn),-3.41% (inactive)
17,Cc1cccc(C(=O)NC2CC(C)(C)NC(C)(C)C2)c1,-6.34% (inactive)
18,Cc1ccc(S(=O)(=O)/N=C2/NC(=O)/C(=C/c3ccc(Br)o3)S2)cc1,-2.8% (inactive)
